# Among all 390,000 compounds or so, about 17,000 (4.4%) were called active. Another 8% or so got no clear call; they are omitted. The list comes from a sample in which actives are over-represented; it also holds similar structures and randomly drawn compounds. Unmarked numbers belong to inactive results. The call rests on the fitted dose curve; in most records, active means well fitted inhibition curve with a large enough effect; inconclusive means small, poorly fitted or top-dose-only effect; inactive means no such curve, though single readings can be large or run the other way.
# Target: Lysine-specific demethylase 4A (Homo sapiens) (UniProt O75164)
# Experiment: qHTS Assay for Inhibitors of JMJD2A-Tudor Domain; further: nearly all actives have a fitted effect of over 50% in size
# Settings: AlphaScreen JMJD2A-Tudor / H3K4me3 peptide binding; series mostly up to 114 µM; activity change, negative = inhibition: at the top concentration
# On the % scale 0 is the no-effect control and ±100 the full control effect; potency means the concentration at half of the fitted maximal effect.
# Lysine-specific demethylase 4A (Homo sapiens), sequence (O75164 whole entry, looked up, the tested form may be a part): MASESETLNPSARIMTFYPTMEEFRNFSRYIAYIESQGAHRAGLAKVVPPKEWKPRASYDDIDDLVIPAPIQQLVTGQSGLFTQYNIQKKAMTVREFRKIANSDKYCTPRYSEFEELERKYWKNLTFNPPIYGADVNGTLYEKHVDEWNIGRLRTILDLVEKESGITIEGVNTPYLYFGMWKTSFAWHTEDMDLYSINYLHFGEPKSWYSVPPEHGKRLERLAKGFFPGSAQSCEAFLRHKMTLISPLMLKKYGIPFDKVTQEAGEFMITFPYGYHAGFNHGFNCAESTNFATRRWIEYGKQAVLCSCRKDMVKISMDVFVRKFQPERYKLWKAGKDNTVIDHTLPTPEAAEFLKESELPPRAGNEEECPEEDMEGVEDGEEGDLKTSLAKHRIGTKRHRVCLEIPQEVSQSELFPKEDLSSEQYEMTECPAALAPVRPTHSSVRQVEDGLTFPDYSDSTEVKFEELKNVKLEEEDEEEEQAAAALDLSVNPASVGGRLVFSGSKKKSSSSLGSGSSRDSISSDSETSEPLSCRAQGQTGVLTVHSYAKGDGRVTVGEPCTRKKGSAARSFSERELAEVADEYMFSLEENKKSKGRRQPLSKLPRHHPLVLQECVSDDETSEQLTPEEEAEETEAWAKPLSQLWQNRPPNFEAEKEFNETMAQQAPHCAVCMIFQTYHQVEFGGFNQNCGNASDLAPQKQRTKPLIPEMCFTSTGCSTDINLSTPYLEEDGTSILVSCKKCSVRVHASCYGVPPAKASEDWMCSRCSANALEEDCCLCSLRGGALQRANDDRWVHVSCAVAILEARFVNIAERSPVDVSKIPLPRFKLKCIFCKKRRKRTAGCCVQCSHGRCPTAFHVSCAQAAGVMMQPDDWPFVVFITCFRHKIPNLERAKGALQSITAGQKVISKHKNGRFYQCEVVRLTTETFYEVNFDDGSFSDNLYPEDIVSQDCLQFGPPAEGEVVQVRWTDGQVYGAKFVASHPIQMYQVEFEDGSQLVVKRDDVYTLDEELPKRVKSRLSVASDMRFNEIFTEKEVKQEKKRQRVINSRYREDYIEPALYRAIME
Structure (SMILES),"activity change, negative = inhibition [%]",Potency
CCc1cc2c(cc3c(=O)n(CC(=O)NCc4cccc(Cl)c4)nc(CC)n32)s1,-15.3,
COc1ccc(NC(=O)c2sc3nc[nH]c(=O)c3c2C)cc1,-27.1,
COc1ccc(OCC(=O)Nc2cccc(C(=O)OCc3cc(=O)n4nc(C)sc4n3)c2)cc1,-23.8,
COc1ccc(NC(=O)CSC2=Nc3ccccc3C3=NC(CC(=O)NCc4ccccc4OC)C(=O)N23)cc1Cl (centres undefined),-8.22,
Cc1ccc(OCCCCN2CCCCC2)c(Br)c1,,0.794 µM (active)
CCOc1ccccc1NC(=O)CSc1ncc(S(=O)(=O)c2ccc(C(C)(C)C)cc2)c(=O)[nH]1,-18.2,
CCOC(=O)CN1C(C(=O)c2ccccc2)=C(OC(=O)C(C)(C)C)c2ccccc2S1(=O)=O,-18.2,
CCc1nnc(NC(=O)c2nc3nccc(C)n3n2)s1,,35.5 µM (active)
CC(C)(C)C1CCc2c(sc(NC(=O)c3ccccc3F)c2C(=O)N2CCCCC2)C1 (centres undefined),2.42,
CCOC(=O)C1=C(CN2CCc3ccccc32)NC(=O)NC1c1cc(C)ccc1C (centres undefined),-27.7,
CCOc1cccc2sc(N3CCN(C(=O)C4CC4)CC3)nc12,-8.44,
COc1cc(/C=N\Nc2nc(-c3cccs3)c(NC(C)=O)s2)ccc1O,,25.1 µM (active)
CC(=O)N1c2ccc(S(=O)(=O)NCCC(=O)N(C)C3CCCCC3)cc2CC1C (centres undefined),,14.1 µM (active)
COc1ccccc1C(=O)N/C(=C/c1ccc2c(c1)OCO2)C(=O)Nc1cccc(C(=O)O)c1,-8.7,
COc1cc(C(CC(=O)NCCC(C)C)N2Cc3ccccc3C2=O)cc(OC)c1OC (centres undefined),3.79,
CCOC(=O)c1ccc(NC2=CC(c3ccc(OCC)cc3)N(c3ccc(C(=O)OCC)cc3)C2=O)cc1 (centres undefined),-13.4,
COc1cccc(-c2cc(C(=O)Nc3ccc(C)cc3)[nH]n2)c1,-15.5,
COc1ccc(-n2nc(C(=O)NCCc3ccc(Cl)cc3)c3c4ccccc4n(C)c3c2=O)cc1Cl,-2.67,
O=C(CSc1nnc(COc2ccc(Cl)cc2)n1Cc1ccco1)N1CCNC1=O,-15.4,
COCCCNC(=O)c1ccc(NC(=O)c2nsc3ccccc23)cc1,5.52,
CCN(Cc1ccccc1)S(=O)(=O)c1ccc2c(c1)CCCN2C(C)=O,-0.968,
COc1cc2nc(SCC(=O)Nc3ccccc3F)n3nc(-c4ccccc4)nc3c2cc1OC,-20.3,
CCS(=O)(=O)N1Cc2ccccc2CC1C(=O)Nc1ccc(OC)cc1OC (centres undefined),-9.15,
O=C1c2cccc3cccc(c23)C(=O)N1CCCCCc1n[nH]c(=S)o1,,89.1 µM (active)
Cc1ccc(/C=C/C(=O)Nc2ccc([N+](=O)[O-])c(NC(=O)/C=C/c3ccc(C)o3)c2)o1,,79.4 µM (active)

Structure (SMILES),"activity change, negative = inhibition [%]",Potency
COCCCNC(NC(=O)c1ccc(C)cc1)C(Cl)(Cl)Cl (centres undefined),0,
Cc1nn(C)cc1C(=O)NNC(=S)Nc1ccc(Cl)cc1,-20.5,
CCS(=O)(=O)N1CCc2cc(C(=O)N3CCN(c4ccccc4OC)CC3)ccc21,-12.6,
Cc1cccc(C)c1Nc1c(-c2ccccc2O)nc2ncccn12,-30.7,
Cn1c(CC(=O)Nc2ccccc2)nnc1SCC(=O)c1ccccc1,-9.68,
CCOc1ccccc1NC(=O)c1ccc2c(c1)CCN2S(=O)(=O)c1ccc(C)cc1,-6.6,
C[C@H](NC(=O)c1ccccc1)C(=O)OCC(=O)c1c[nH]c2ccccc12,-10.7,
Cn1c(=O)cc(OCC(=O)N2CCN(c3ccccc3)CC2)c2ccccc21,-10.8,
CC(C)C(=O)Nc1nc2c(s1)CC(C(C)(C)C)CC2 (centres undefined),4.64,
COc1cc(OC)c2c(c1C(CCN1CCCCC1)c1ccc(N(C)C)cc1)OC(=O)CC2c1ccc(N(C)C)cc1 (centres undefined),,35.5 µM (active)
Cc1ccc(-c2cc(C(=O)Oc3ccccc3Cl)no2)cc1C,101,
CCN(C(=O)CN1CCN(Cc2ccccc2)CC1)c1c(N)n(Cc2ccccc2)c(=O)[nH]c1=O,,12.6 µM (active)
CCOc1ccc(-n2nc3ccc(NC(=O)c4ccc(OC)c(Cl)c4)cc3n2)cc1,-16.8,
NC(=O)C1CCN(Cc2nc3c(Br)cc(Br)cc3c(=O)[nH]2)CC1,,3.16 µM (active)
CCn1c(CN2CCC(C)CC2)nc2cc(NC(=O)c3ccccc3[N+](=O)[O-])ccc21,-18.9,
COc1cccc(CNCc2c(C(=O)O)n(Cc3ccc(C)cc3)c3cc(C)ccc23)c1OC,-27.8,
O=C1c2ccccc2-c2ncnc3c(N4CCOCC4)cc(N4CCOCC4)c1c23,,44.7 µM (active)
Cc1ccccc1CSc1nc(-c2ccccc2)nc2c1Cc1c(CO)cnc(C)c1O2,4.4,
COc1ccc(N2CCN(C(=O)CSc3nnc4ncccn34)CC2)cc1,-19.9,
Cc1ccc(CNC(=O)CCNS(=O)(=O)c2ccc3c(c2)oc(=O)n3C)cc1,-5.3,
Cc1ccc(C(=O)Nc2ccc3[nH]c(=O)c(=O)[nH]c3c2)cc1,-2.05,
Cc1ccc(S(=O)(=O)/N=S(\C)C(C)C)cc1 (centres undefined),,50.1 µM (active)
Cc1cc(C)nc(N(C#N)CC(=O)Nc2ccccc2)n1,-7.56,
Cc1cn(C)c(CC(=O)NCc2ccc(Cl)cc2)c1C(=O)O,-24.7,
O=C(Nc1ccc2nc(SCCOc3ccccc3Cl)sc2c1)c1ccco1,-7.62,

Structure (SMILES),"activity change, negative = inhibition [%]",Potency
COc1ccccc1C(=O)OCc1cc(=O)n2nc(-c3cccs3)sc2n1,-26.7,
O=C(COC(=O)Cc1ccc(F)cc1)Nc1cc(S(=O)(=O)N2CCOCC2)ccc1N1CCCC1,-18.7,
Cc1ccc(CN2CCCn3nc(C(=O)NCc4ccccc4Cl)cc3C2=O)cc1,-22.8,
COc1ccccc1CNC(=O)CCn1c(=O)c2ccccc2n(CC(=O)Nc2ccc(Br)cc2F)c1=O,-1.02,
COc1ccccc1C(=O)NC(=O)COC(=O)c1ccco1,-12.8,
COc1ccc(-c2cc(C(=O)NC(Cc3c[nH]c4ccccc34)C(=O)O)c(C)o2)cc1OC (centres undefined),,22.4 µM (active)
COc1ccc(-c2cc(-c3nc(-c4cc(OC)c(OC)c(OC)c4)no3)[nH]n2)c(OC)c1,-24,
Cc1ccc(Cl)cc1NC(=O)NC1COc2ccccc2C1 (centres undefined),-16.9,
Cc1nn(-c2ccccc2)c(Cl)c1/C=N/NC(=O)c1nn(C)cc1[N+](=O)[O-],15.2,
Cc1cc(C)c2oc(C(=O)Nc3ccc(S(=O)(=O)N(C)c4ccccc4)cc3)cc(=O)c2c1,-9.03,
COc1ccc(NC(=O)CCCN2C(=O)CCn3nc(-c4cn(C)c5ccccc45)cc32)cc1OC,-33.5,
Cn1cc(S(=O)(=O)N2CCCCCC2)cc1C(=O)N1CCN(c2ccc(F)cc2)CC1,-32.9,
Cc1ccc(CSc2oc(-c3cccs3)nc2S(=O)(=O)c2ccc(C)cc2)cc1,-1.37,
CC(=O)Nn1cc2c(=O)n(C)c(=O)n(C)c2c1,-11.3,
CCOC(=O)c1cc2c(=O)n3ccccc3nc2n(CC2CCCO2)c1=NC(=O)c1ccccc1F (centres undefined),3.41,
CCN(c1ccccc1)S(=O)(=O)c1cc(C(=O)NCc2ccccn2)ccc1C,-17.2,
COc1ccc(-c2nc(Cn3c(=O)cc(C)c4c(C)nn(-c5ccccc5)c43)c(C)o2)cc1OC,-13,
O=C(CCc1nc(CN2CCN(S(=O)(=O)c3ccc(F)cc3)CC2)no1)N1CCCCC1,-35.2,
c1ccc2cc(OCCN3CCCC3)ccc2c1,,7.94 µM (active)
Cc1nc2ccn(Cc3cccnc3)c(=O)c2cc1C(=O)N1CCN(c2ccccc2F)CC1,-13.7,
OCCNCc1cccc(OCc2ccccc2Cl)c1,1.38,
CC1=C(C)CC2C(=O)N(c3cccc4ccccc34)C(=O)C2C1 (centres undefined),,56.2 µM (active)
Cc1ccc(Cl)cc1NC(=O)CCS(=O)(=O)c1ccc(Br)s1,-32.1,
Cc1cc(/C=N/n2cnnc2)c(C)n1-c1ccc2ncccc2c1,-26.6,
O=S(=O)(c1ccc2c(c1)OCCCO2)N1CCN(S(=O)(=O)c2c(F)cccc2F)CC1,-14.4,

Structure (SMILES),"activity change, negative = inhibition [%]",Potency
O=C(CN1CCC(O)(c2ccccc2)CC1)Nc1ccc2c(c1)OCCO2,-14.5,
O=C(CN1C(=O)c2ccc([N+](=O)[O-])cc2C1=O)Nc1nnc(C2CC2)s1,,79.4 µM (active)
CCOC(=O)c1c(C)oc2nc(C)nc(N3CCN(c4ccc(OC)cc4)CC3)c12,,39.8 µM (active)
CCOc1ccc(N(Cc2ccccc2)C(=O)c2nc(S(C)(=O)=O)ncc2Cl)cc1,-13.2,
Cc1cc(NC(=O)[C@H](C)NC(=O)c2ccco2)ccc1Br,-13,
CC1(C)CCc2cc(S(=O)(=O)N3CCN(c4nc(-c5cccs5)nc5ccccc45)CC3)ccc2O1,-16.3,
COC(=O)c1ccc(Oc2nc(Nc3ccc(F)cc3)nc(N3CCCC3)n2)cc1,-6.45,
CC1CCCN(S(=O)(=O)c2ccc3[nH]c(=O)cc(C(=O)NCCc4ccc(Cl)cc4)c3c2)C1 (centres undefined),-6.12,
CCOc1nc(NCCN2CCOCC2)nc(Nc2ccc(C)cc2)n1,-20.1,
CC1=C(N2CCN(c3ncccn3)CC2)CCC1=O,-10,
Cc1ccc2nc(-c3ccc(C)c(NC(=O)Cc4ccccc4)c3)oc2c1,-4.58,
COc1ccc(Cn2c(C(=O)O)c(CNCc3cccc(OC)c3)c3ccc(C)cc32)cc1,-27.9,
Cc1coc2c(O)cc3c(c12)OC1(N2CCCCC2)C(=O)NCCCC31 (centres undefined),,20 µM (active)
Cc1cc(C)n2nc(SCC(N)=O)nc2n1,-32.6,
Cc1ccc(CNC(=O)CSC2=Nc3ccccc3C3=NC(C)C(=O)N23)cc1 (centres undefined),-6.62,
O=C(CCS(=O)(=O)c1cc(Br)cc2c1N(C(=O)C1CC1)CC2)Nc1ccc(Br)cc1F,-8.22,
COc1ccc(S(=O)(=O)c2cn(C)c3cc(N4CCCCC4)c(F)cc3c2=O)cc1,-13.2,
CCOC(=O)c1cc2c(=O)n3ccccc3nc2n(CCCOC)c1=NC(=O)C(C)(C)Oc1ccc(Cl)cc1,8.53,
COc1ccc2c(c1)c(N1CCCC1=O)c(C(=O)Nc1ccccc1C(F)(F)F)n2C,-2.07,
CCOc1cccc(-c2nn3c(-c4ccccn4)nnc3s2)c1,,79.4 µM (active)
COC(=O)c1cccc(N(CC(=O)NCC2CCCO2)C(=O)CCC(=O)Nc2cc(C)on2)c1 (centres undefined),0.702,
Cc1cc(N=Nc2ccc3ccccc3c2)ccc1O,,44.7 µM (active)
CC(CCCc1ccccc1)NC(=O)c1nn(-c2ccc(Cl)cc2)nc1CO (centres undefined),-3.77,
COc1cc(OC)c(NC(=O)c2nc(-c3ccncc3)no2)cc1Cl,-1.64,

# — PubChem BioAssay AID504339 (National Center for Advancing Translational Sciences (NCATS), 2011)
